A selection: hits, their analogues and other compounds. The true share with any hit is near 11%.
RORgamma inh: inhibitors of mouse ROR gamma transcriptional activity; AID 2551; hit rate 5.4% among 310,000; Potency, µM (doses to about 53.6 µM), without a hit: at the highest dose activity change, negative = inhibition, most hits filed as inhibitors; Drosophila S2 Gal4-RORgamma UAS-luciferase reporter, 20 h; note: potency is the fitted concentration of half-maximal effect; % is set by controls: 0 for no effect and ±100 for the full control effect; nearly all actives have a fitted effect of over 60% in size
Target sequence (P51450 whole entry, looked up, the tested form may be a part): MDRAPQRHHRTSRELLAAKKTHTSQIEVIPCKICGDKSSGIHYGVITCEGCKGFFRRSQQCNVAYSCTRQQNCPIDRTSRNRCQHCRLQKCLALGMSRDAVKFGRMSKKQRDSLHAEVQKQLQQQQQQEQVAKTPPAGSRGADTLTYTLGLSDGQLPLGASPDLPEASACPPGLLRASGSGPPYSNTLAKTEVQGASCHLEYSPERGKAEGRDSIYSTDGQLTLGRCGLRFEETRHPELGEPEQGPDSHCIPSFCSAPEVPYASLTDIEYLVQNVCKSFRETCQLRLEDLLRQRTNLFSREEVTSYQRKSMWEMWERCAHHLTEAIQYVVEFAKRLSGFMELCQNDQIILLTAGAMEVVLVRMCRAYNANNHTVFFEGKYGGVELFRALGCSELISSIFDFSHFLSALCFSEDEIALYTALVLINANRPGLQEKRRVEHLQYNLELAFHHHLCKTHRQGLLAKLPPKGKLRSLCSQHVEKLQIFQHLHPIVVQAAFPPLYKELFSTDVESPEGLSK
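Stable Schneider cell line, Gal4 DNA-binding domain fused to ROR gamma, UAS-luciferase. Cmpd 1 hr RT → CuSO4 700 uM final → 20 hr RT → luciferase reagent 10 min → luminescence.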
VP16 counter: inhibits Gal4-VP16 luciferase reporter, ROR gamma counter-screen; Drosophila S2 Gal4-VP16 UAS-luciferase, luminescence, 20 h; hit rate 3.5% among 310,000; Potency, µM (titrated, usually from 53.6 µM), inactives show top-dose activity, negative = inhibition, actives largely listed as inhibitors;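 note: Gal4-VP16 expression switched on by copper sulfate through the metallothionein promoter; potency is the fitted concentration of half-maximal effect; % is set by controls: 0 for no effect and ±100 for the full control effect; nearly all actives have a fitted effect of over 50% in size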
SW480 rerep: induces DNA re-replication in SW480 colon adenocarcinoma cells. SW480 DNA re-replication, Hoechst DNA content imaging, 48 h. Potency, µM (titrated, usually from 46.1 µM), for inactives: at the top dose re-replication activation, hits mostly activators. hit rate 1.8% among 340,000; note: potency is the fitted concentration of half-maximal effect; % of control where 0% means no effect; nearly all actives have a fitted effect of over 55% in size
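Image-based DNA-content assay: after two days of treatment, nuclei were labelled with the DNA dye Hoechst and imaged, and hits were compounds raising the count of nuclei showing high fluorescence intensity.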
MCF10A rerep: inducers of DNA re-replication in MCF 10A breast cells; MCF 10A DNA re-replication, Hoechst nuclear intensity, 48 h; Potency, µM (top dose mostly 46.1 µM), without a hit: at the top dose activity, positive = re-replication, actives largely listed as activators; hit rate 2.9% among 350,000; AID 624296; note: potency is the fitted concentration of half-maximal effect; % of control where 0% means no effect; nearly all actives have a fitted effect of over 50% in size
IL1B secr inh: inhibitors of inflammasome signaling (IL-1 beta secretion) | THP-1 LPS/ATP IL-1B secretion, AlphaLISA, 16 h; hits give low values | activity change, % at 57.5 µM | hit rate 4.7% among 360,000 | AID 743279; in the data active = activity change below about -50%; inconclusive = mostly about -30% to -49%; note: % is set by controls: 0 for no effect and ±100 for the full control effect
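Secreted IL-1B measured by AlphaLISA bead assay after 16 h compound exposure of THP-1 cells; compounds (final up to 57.5 uM) added 1 h before LPS (250 ng/mL) and ATP (1.25 mM) stimulation; lower signal means less secretion.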
* marks the source's active call; other numbers are inactive results; ? = inconclusive; · = no result given; [ ] = remark or other dose. Unless noted, calls come from the whole dose curve; as a rule, active = well fitted curve in the direction sought with a large enough effect; inconclusive = small, poorly fitted or top-dose-only effect, or another doubt; inactive = no such curve, though single readings can be large; an effect the other way counts as inactive or inconclusive.

SMILES | RORgamma inh | VP16 counter | SW480 rerep | MCF10A rerep | IL1B secr inh
CCC1CCCCN1CCCNS(=O)(=O)c1ccc2c(c1)oc(=O)n2C (centres undefined) | -0.3% | 4.8% | 9.2% | ? | 28.1
CC(C)C[C@H]1C(=O)N2CCC[C@@H]2[C@]2(O)O[C@](NC(=O)[C@@H]3C=C4c5cccc6[nH]c(Br)c(c56)C[C@H]4N(C)C3)(C(C)C)C(=O)N12 | ? | -23.2% | · | · | ·
Cc1[nH]n(-c2ccccc2)c(=O)c1C(c1cccc([N+](=O)[O-])c1O)c1c(C)[nH]n(-c2ccccc2)c1=O | ? | ? | -6.4% | ? | -3.0
CCCCCn1c(=O)c(C(=O)Nc2ncccc2C)c(O)c2ccccc21 | 8.91µM* | 8.91µM* | ? | 1.8% | 4.4
NC(=O)c1cc([N+](=O)[O-])cc([N+](=O)[O-])c1 | -40.2% | -10.4% | ? | 3.3% | 27.3
CC1=C(N2CC2)C(=O)C(CO)=C(N2CC2)C1=O | · | · | ? | ? | -99.4*
c1ccc(P(c2ccccc2)c2ccccc2)cc1 | -21.7% | -10.9% | · | · | ·
CCOC(=O)C(NC(=O)CC)(Nc1ccc(C(O)(C(=O)OCC)C(F)(F)F)cc1C)C(F)(F)F (centres undefined) | -1.8% | -5.3% | -0.6% | 0.4% | -25.4
CC1=C/C(=N\NC(=S)NCCc2ccccc2)CC(C)(C)C1 | 0.501µM* | ? | 5.6% | ? | -6.8
Cc1ccc(N2C(=O)NC(=O)/C(=C\c3cc(C)n(-c4sc5c(c4C#N)CCCC5)c3C)C2=O)cc1 | 34.8% | -3.4% | ? | ? | -84.4*
C[C@]12O[C@H](C[C@]1(O)CO)n1c3ccccc3c3c4c(c5c6ccccc6n2c5c31)CNC4=O | ? | 5.62µM* | ? | ? | ·
O=C1/C(=C\c2ccccc2)C[C@@]2(O)[C@H]3Cc4ccc(O)c5c4[C@@]2(CCN3CC2CC2)[C@@H]1O5 | 11.2µM* | 12.6µM* | · | · | ·
CNc1ccc2oc(C[C@H]3O[C@]4(CC[C@H]3C)O[C@H]([C@H](C)C(=O)c3ccc[nH]3)[C@H](C)C[C@H]4C)nc2c1C(=O)O | ? | -61.9% | · | · | ·
O=C(CCl)NN=C(c1ccccc1)c1ccccc1 | -5.1% | -11.3% | ? | 14.6µM* | -77.0*
c1cncc([C@@H]2CCCCN2)c1 | -9.8% | -11.0% | · | · | ·
CC(=O)[O][Hg][c]1ccccc1 | 1.12µM* | 1.2% | ? | 43.1% | ·
CCOc1ccc(-n2c(-c3cccs3)nc3ccccc3c2=O)cc1 | -10.2% | 6.1% | 2.9% | -7.8% | 21.5
CCCC[C@H]1C(=O)O[C@H](C)[C@H](NC(=O)c2cccc(NC=O)c2OC)C(=O)O[C@@H](C)[C@@H]1OC(=O)CC(C)C | 1.78µM* | 1.78µM* | · | · | ·
CCNCC | 6.1% | -3.7% | · | · | ·
C=C[C@]12CN(C)[C@H]3C1[C@@]1(C(=O)Nc4ccccc41)[C@H]1C[C@H]2[C@H]3CO1 | 0.8%[16.9 µM] | -0.9%[17 µM] | · | · | ·
Cc1[nH]nc2ccc(-c3cncc(OC[C@@H](N)Cc4c[nH]c5ccccc45)c3)cc12 | · | · | ? | 2.31µM* | -104.3*
CN(CC(=O)Nc1cccc(F)c1)CC(=O)Nc1cccc(S(=O)(=O)N(C)c2ccccc2)c1 | · | · | 10.0% | ? | -78.8*
O=[N+]([O-])c1ccc2c3c(cccc13)CC2 | 3.5% | -3.8% | · | · | ·
CCOC(=O)C(NC(=O)CCl)(Nc1ccc(C(O)(C(=O)OCC)C(F)(F)F)cc1)C(F)(F)F (centres undefined) | -8.9% | -9.3% | ? | 6.3% | -89.0*
CCCCn1c(N)c(C(=O)NCc2cccs2)c2nc3ccccc3nc21 | 11.8% | -8.1% | 3.26µM* | 1.16µM* | -58.0*
SMILES | RORgamma inh | VP16 counter | SW480 rerep | MCF10A rerep | IL1B secr inh
CCC(=NC(C)c1ccccc1)c1c(O)n(C)c(=O)n(C)c1=O (centres undefined) | ? | 12.6µM* | -9.7% | 23.7% | -25.9
CCOC(=O)c1c(C)n(Cc2ccccc2)c2ccc(OCC(O)CNC(C)(C)C)cc12 (centres undefined) | ? | -27.1% | ? | ? | -96.3*
CNC(=O)N(C)c1ccc(C(O)(C(=O)OC)C(F)(F)F)cc1 (centres undefined) | 6.8% | 4.0% | 5.1% | -5.7% | 25.3
CN(CC(=O)Nc1ccc(N2CCOCC2)cc1)CC(=O)Nc1cccc(C#N)c1 | 16.4% | ? | ? | 15.6% | 0.0
CC[C@H]1CN(C)C[C@@]2(C(=O)OC)Cc3c([nH]c4ccccc34)C(=O)C[C@@H]12 | · | · | -41.5% | -32.3% | 5.0
Brc1ccc2[nH]cc(/C=N/N3CCCCC3)c2c1 | 28.9% | 20.1% | ? | ? | -64.6*
C[C@H](CCC(=O)O)C[C@H](C)C[C@H](C)C(=O)/C=C(\O)[C@H](C)C[C@H](C)C/C=C/[C@@H](C)[C@@H](O)[C@@H](C)[C@@H](O)C[C@@H]1CC[C@@](C)(C2CC[C@@](C)([C@@H](C)O)O2)O1 (some centres undefined) | ? | 6.31µM* | · | · | ·
O=c1[nH]c(=S)n(-c2ccc(Cl)cc2)c(O)c1C=Nc1ccc(N2CCOCC2)cc1 | ? | 3.3% | -2.8% | 19.4% | 14.8
COc1ccc(C[C@H]2NC[C@H](O)[C@@H]2OC(C)=O)cc1 | ? | 35.5µM* | · | · | ·
C=CCN1CC[C@]23c4c5ccc(O)c4O[C@H]2[C@@H](O)C=C[C@H]3[C@H]1C5 | 3.0% | -0.6% | -2.1% | 10.2% | ·
CCOC(=O)[C@]12Cc3cc(C)ccc3[C@H]1N(Cc1ccccc1)C(=O)c1ccccc12 | · | · | 3.8%[9.22 µM] | ? | -2.8
Fc1ccccc1CNCCc1c[nH]c2ccccc12 | 1.5% | 0.0% | ? | 29.2% | -29.1
O=C(c1csnn1)N1CCC[C@@]2(CCN(Cc3ccncc3)C2)C1 | 5.6% | 0.2% | · | · | ·
CCCCCC1C(=O)O[C@H](C)[C@@H](NC(=O)c2cccc(NC=O)c2O)C(=O)OC(C)C1OC(=O)CC(C)C (some centres undefined) | 0.005µM* | 11.2µM* | · | · | ·
CCC(C)(S(=O)(=O)CC)S(=O)(=O)CC | 10.7% | 3.4% | 7.1% | 4.1% | ·
CCOC(=O)C(O)(c1ccc(NC(=S)NC(=O)c2ccc(Cl)cc2Cl)cc1)C(F)(F)F (centres undefined) | 6.31µM* | 10µM* | ? | ? | ?
Cc1cc(O)cc2c1O[C@](C)(CCC[C@H](C)CCC[C@H](C)CCCC(C)C)CC2 | 18.6% | -7.3% | 6.1% | 18.8% | ·
CC(C)CCOC(=O)c1c(N)n(CC2CCCO2)c2nc3ccccc3nc12 (centres undefined) | -2.2% | -3.0% | ? | ? | -65.1*
Nc1c(C(=O)NCCCc2ccccc2)c2nc3ccccc3nc2n1Cc1cccs1 | ? | ? | 2.91µM* | ? | -21.2
CCCCCCC(=O)N/N=C/c1c(O)n(C2CC2)c(=S)[nH]c1=O | -39.3% | -14.5% | -4.1% | 15.2% | 58.8
Cc1cccc2c1=NC(=O)/C(=C/c1c(O)[nH]c(=O)[nH]c1=O)C=2 | 13.7% | -9.1% | 1.3% | 5.4% | 13.9
CCOC(=O)c1ncn2c1CN(C)C(=O)c1cc(F)ccc1-2 | ? | -3.5% | -33.3% | 2.8% | -53.1*
O=[N+]([O-])c1ccc(N2CCNCC2)cc1N1CCCCCC1 | -16.6% | 2.6% | -4.6% | ? | -59.3*
CCOC(=O)c1c(-n2c(C)cc(/C=C3/C(=O)NC(=O)N(CC)C3=O)c2C)sc2c1CCCC2 | · | · | 3.8% | 10.4% | 6.0

Bioassay records from PubChem.
